Assay results from PubChem BioAssay (NCI).
Compounds without any hit were thinned out: in the full panel of roughly 83,000, 20% have a hit.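 96-well plates, one dose, 48 hours. Percent growth reported; active if below 10.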 Values without a mark were called inactive. The source made the active and inactive calls.

How the values were obtained:
Assay in all cases: NCI-60 one-dose screen, 48 h (100 = growth as untreated, 0 = no growth, -100 = all killed)
Conditions in all cases: 10 µM unless noted
NCI-H23 lung = system: NCI-H23 lung
NCI-H226 lung = system: NCI-H226 lung
NCI-H322M lung = system: NCI-H322M lung
HOP-62 NSCLC = system: HOP-62 NSCLC
NCI-H460 lung = system: NCI-H460 lung
HOP-92 NSCLC = system: HOP-92 NSCLC
NCI-H522 lung = system: NCI-H522 lung
A549/ATCC NSCLC = system: A549/ATCC NSCLC
786-0 renal = system: 786-0 renal
COLO 205 colon = system: COLO 205 colon
DU-145 prostate = system: DU-145 prostate
K-562 leukemia = system: K-562 leukemia
MALME-3M melanoma = system: MALME-3M melanoma
MDA-MB-231 breast = system: MDA-MB-231 breast
RXF 393 renal = system: RXF 393 renal
SF-268 CNS = system: SF-268 CNS
SF-295 CNS = system: SF-295 CNS
SF-539 CNS = system: SF-539 CNS
UACC-257 melanoma = system: UACC-257 melanoma
M14 melanoma = system: M14 melanoma

Row | SMILES | growth (NCI-H23 lung) | growth (NCI-H226 lung) | growth (NCI-H322M lung) | growth (HOP-62 NSCLC) | growth (NCI-H460 lung) | growth (HOP-92 NSCLC) | growth (NCI-H522 lung) | growth (A549/ATCC NSCLC) | growth (786-0 renal) | growth (COLO 205 colon) | growth (DU-145 prostate) | growth (K-562 leukemia) | growth (MALME-3M melanoma) | growth (MDA-MB-231 breast) | growth (RXF 393 renal) | growth (SF-268 CNS) | growth (SF-295 CNS) | growth (SF-539 CNS) | growth (UACC-257 melanoma) | growth (M14 melanoma)
1 | O=C(CSc1oc(-c2ccccc2)nc1S(=O)(=O)c1ccccc1)Nc1ccc(F)cc1 | 78.6% | 87% | 76.9% | 86.1% | 93.5% | 2.48% (active) | 72.2% | 76.9% | 59.1% | 101% | 110% | 75.4% | 56.4% | 75.6% | 90.5% | 85.7% | 73.4% | 65.6% | 92.5% | 90.2%
2 | CCOC(=O)c1c(C(=O)c2cn(C)c3ccc(Br)cc23)c(-c2cn(C)c3ccc(Br)cc23)n(NC(=O)OC(C)(C)C)c1C | 86.5% [100 µM] | 89.7% [100 µM] | 89.5% [100 µM] | 56.1% [100 µM] | 80.5% [100 µM] | 4.73% [100 µM] (active) | 89.6% [100 µM] | 74% [100 µM] | 32% [100 µM] | 98.5% [100 µM] | 97.9% [100 µM] | 89.1% [100 µM] | 32.8% [100 µM] | 51.2% [100 µM] | 24.2% [100 µM] | 82.4% [100 µM] | 33% [100 µM] | 48.3% [100 µM] | 94.8% [100 µM] | 82.7% [100 µM]
3 | CCOC(=O)c1csc(NC(=O)COc2ccc(/C=C3\Oc4ccccc4C3=O)cc2)n1 | 86.5% | 108% | 95.4% | 72.6% | 95.4% | 102% | 55.1% | 88.7% | 68.4% | 112% | 114% | 62.7% | 109% | 81.7% | 79.6% | 88.3% | 102% | 95.5% | 87.9% | 94.6%
4 | CCN(CC)CCCCCNc1cc(OC(=O)c2ccc(Cl)cc2)cc2cccnc12 | 93.9% | 105% | 106% | 95.8% | 110% | 38.2% | 24.4% | 95.3% | 106% | 33.9% | 114% | 75.3% | 61% | 85.8% | 98.9% | 114% | 120% | 104% | 95.9% | 102%
5 | C=C(C)[C@@H]1CC[C@]2(CO)CC[C@]3(C)[C@H](CC[C@@H]4[C@@]5(C)CC[C@H](NCO)C(C)(C)[C@@H]5CC[C@]43C)[C@@H]12 | -20.9% (active) | 72.5% | -83.7% (active) | -61.9% (active) | -86.1% (active) | 42.2% | -42.7% (active) | -45.7% (active) | -94% (active) | -57.1% (active) | -69.2% (active) | 0.949% (active) | -81.2% (active) | -86.2% (active) | -79.3% (active) | 59.1% | 57.4% | -95.6% (active) | -51.6% (active) | -62.2% (active)
6 | COc1cc(C2c3cc(OC(C)=O)c(OC)cc3CC3C(=O)OCC32)ccc1OC(C)=O (stereo not given) | 105% | 107% | 115% | 91.8% | 109% | 53.7% | 105% | 104% | 96.4% | 119% | 115% | 115% | 112% | 105% | 115% | 111% | 112% | 99.4% | 103% | 106%
7 | COc1cc2c(c(OC)c1OC)CCC(c1cccc(NC(=O)c3ccc(Br)cc3)c1)O2 (stereo not given) | 80.1% | 72.4% | 75.1% | 87.2% | 93.5% | 58.5% | 74.6% | 67.4% | 97.1% | 85.8% | 87.9% | 49.7% | 80.4% | 82.6% | 89% | 78.6% | 66.9% | 97.3% | 69.6% | 81.3%
8 | COc1cc(C2CC(c3ccc(Nc4nc(Nc5ccc(Cl)cc5)nc(Nc5ccc(Cl)cc5)n4)cc3)=NN2C(C)=O)cc(OC)c1OC (stereo not given) | 83.3% | 104% | 106% | 105% | 106% | -3.51% (active) | 86.8% | 91.1% | 90.6% | 97.9% | 115% | 73.5% | 99.2% | 102% | 92.4% | 106% | 102% | 98.7% | 103% | 102%
9 | C=CCc1c(O)c(C(=O)/C=C/c2ccccc2)c(OC)c2ccoc12 | 53.4% | 21.9% | 61.9% | 88% | 16.8% | 47.3% | 37.9% | 44.7% | 71.3% | 59.5% | 63.2% | 46.8% | 79.4% | 47.6% | 7.33% (active) | 43% | 34.5% | 24.8% | 40.6% | 59.3%
10 | CCC(=C(c1ccc(OCCN2CCCCC2)cc1)c1ccc(OCCN2CCCCC2)cc1)c1ccc(Cl)cc1 | -81% (active) | -66.4% (active) | -99% (active) | -73.7% (active) | -80.5% (active) | -83.6% (active) | -69.7% (active) | -72.2% (active) | -88.8% (active) | -66.3% (active) | -89.8% (active) | -37% (active) | -83.4% (active) | -90.1% (active) | -81.4% (active) | -72.1% (active) | -89.7% (active) | -97.3% (active) | -76.9% (active) | -83.1% (active)
11 | COc1ccc(C(C)=O)cc1S(=O)(=O)Nc1c(N)nc(SC)[nH]c1=O | 91.3% | 104% | 96.9% | 110% | 103% | 115% | 98.6% | 99.7% | 102% | 101% | 107% | 93% | 96.4% | 111% | 107% | 96.1% | 98.1% | 108% | 103% | 94.8%
12 | COC1=CC(c2ccc[nH]2)=N/C1=C\c1[nH]c(C)c(CC(=O)NCc2ccccc2)c1C | 23.9% | 28.8% | 42.7% | 20.6% | 10.9% | -7.96% (active) | 17% | 18.1% | -42.7% (active) | 1.08% (active) | 34.7% | 0.172% (active) | -42.2% (active) | 0.672% (active) | 30.5% | 11.3% | -55.5% (active) | 2.49% (active) | -19.4% (active) | -49% (active)
13 | C#CCOc1cccc(Nc2ncnc3cc(NC(=O)C=C)ccc23)c1 | 30.3% | 62.3% | 50.3% | 40.4% | 16.1% | 12.3% | -17.5% (active) | 29.7% | 7.49% (active) | 17.3% | 5.4% (active) | 5.87% (active) | 33.9% | 20.5% | -17% (active) | 27.6% | 45% | 0.0579% (active) | 25.3% | 13%
14 | CC(C)(Sc1cc(C(C)(C)C)c(OC(=O)CCCC(=O)O)c(C(C)(C)C)c1)Sc1cc(C(C)(C)C)c(OC(=O)CCCC(=O)O)c(C(C)(C)C)c1 | 29.5% | 64.8% | 49.5% | 38% | 9.34% (active) | 73% | 37.8% | 21.4% | 49.7% | 58.4% | 51.4% | 35.1% | 46.2% | 57.8% | 37.6% | 28.6% | 33.7% | 6.97% (active) | 46.7% | 45.5%
15 | O=C(Nc1cccc(Cl)c1)Nc1cccc(Cn2c(=O)[nH]c3ccc(Oc4ncccn4)cc3c2=O)c1 | 33.1% | 64.4% | 66.1% | 64.8% | 42.8% | 43.7% | 25.6% | 40.4% | 71.4% | 48.3% | 37.3% | 26.3% | 58.9% | 53.4% | 67.5% | 30.8% | 36.2% | 62.8% | 23.7% | 53%
